Screening results deposited in PubChem BioAssay by Broad Institute.
Tg IFNy HTS: inhibitors of Toxoplasma gondii growth with IFN-gamma; Toxoplasma gondii growth in IFN-gamma-treated host cells; active compounds read low; activity change, negative = inhibition, % (no concentration beside the values); actives 3.8% (n = 69,000); AID 1259416; in the data active = activity change below about -70%, passing the limit was not always enough;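 also: host cells are HeLa cells infected with Toxoplasma gondii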
Starred values were filed as active, the others as inactive; ! = not confirmed by another sample. The entries come from a sample that favours hits as a whole.

SMILES	Tg IFNy HTS
O=C(Nc1ccccc1)C1CCCN1C(=O)Nc1ccccc1 (stereo not drawn)	-12
c1ccc(-c2ccccn2)nc1	-5
CCc1c(C)nc(C2CCCN(Cc3ccc(N4CCOCC4)c(F)c3)C2)[nH]c1=O (stereo not drawn)	5
Cc1cc(C)n(-c2nc(C(=O)O)cs2)n1	24
CCOCC1CN(C(=O)c2cscn2)Cc2cn(CC)nc21 (stereo not drawn)	-6
O=C1CC(c2ccc(O)cc2)Oc2cc(O)cc(O)c21 (stereo not drawn)	67
COc1cc(C(F)(F)F)cc(C(F)(F)F)c1C(=O)Oc1ccc(Cl)cc1	-96*
C#C[C@]1(O)CCC2C3CCC4=CC(=O)CC[C@@H]4C3CC[C@@]21C (stereo partly drawn)	-81*
Cn1cc(N2C[C@@H]3CN(Cc4ccoc4)C[C@H]3C2=O)cn1	14
Cc1oc(-c2ccc(C(=O)NCCC3=CCCCC3)cc2)nc1CN1CCN(c2ccccc2)CC1	-50
CO[C@@H]1CN(C)C(=O)c2cc(NC(=O)NC(C)C)ccc2OC[C@H](C)N(C(=O)CN(C)C)C[C@@H]1C	152
C#C[C@]1(O)CC[C@H]2[C@@H]3CCC4=CC(=O)CC[C@@H]4[C@H]3CC[C@@]21C	-68
Cc1cc2cc3c(cc2n2c(=O)n(Cc4ccccn4)nc12)OCO3	-45
O=C(OC(C(=O)NCc1ccco1)c1cccnc1)c1cccs1 (stereo not drawn)	-4
CCN(CC)c1ccc(C2=NNC(=O)CC2C)cc1[N+](=O)[O-] (stereo not drawn)	-98*
COC(=O)c1c(NCCc2ccccc2)c2cc(F)ccc2[nH]c1=O	7
O=C1CCC(C(=O)NCCCCC2CCCO2)=NN1 (stereo not drawn)	5
Cc1cc(C)n(Cc2nc(-c3ccc(NC(=O)c4ccc(F)c(Cl)c4)cc3)oc2C)n1	308
Cc1cc(C(=O)N2CCC(c3cc4c(ncn4C)c(NCC4CC4)n3)CC2)ccc1Cl	-85*
CS(=O)(=O)N(CCCC(=O)NCc1ccco1)c1cc(Cl)ccc1Cl	99
Cc1noc(C)c1CN1Cc2ccnn2CC(COCCN(C)C)C1 (stereo not drawn)	0
COc1ccc2c(c1)NC1(CCN(S(=O)(=O)c3cc(C)ccc3C)CC1)c1cccn1-2	-6
COc1cc(OC)c(NC(=O)Nc2ccc(-c3nc(-c4ccc(C)cc4)co3)cc2)cc1Cl	-77*
c1ccc2c(Cc3c[nH]c4ccccc34)c[nH]c2c1	10
CCCOc1ccc(CNC(=O)c2nnn(Cc3nc(-c4ccc(C)cc4)oc3C)c2C)cc1	-21
SMILES	Tg IFNy HTS
C#CCOC(=O)NC(=O)c1ccc(C(F)(F)F)cc1	-15
CN1CCCC1CCNC(=O)CC(=O)Nc1ccc(F)c(Cl)c1 (stereo not drawn)	-47
O=C(Nc1cc(F)cc(F)c1)c1c(O)c2cccnc2n(-c2cccc(F)c2)c1=O	-106*
CCCNC(=O)N(C)C[C@@H]1Oc2cc(C#C[C@@H](C)O)ccc2S(=O)(=O)N([C@H](C)CO)C[C@H]1C	-38
Nc1cc(-c2cnc3ccccc3n2)c2cc[nH]c2n1	-90*
COCC(=O)N1CCCC(C(=O)NCc2cc(C)ccc2C)C1 (stereo not drawn)	-48
CN1CCCn2nc(C(=O)NCCN3CCC(c4ccccc4)C3)cc2C1 (stereo not drawn)	-32
Cc1noc(C)c1C(=O)NCc1ccc(-c2csnn2)cc1	18
O=C(Cn1ncc2c(N3CCCCCC3)ncnc21)NCc1ccc(F)c(Cl)c1	3
CCC(C)n1ncn(-c2ccc(N3CCN(c4ccc(OCC5COC(Cn6cncn6)(c6ccc(Cl)cc6Cl)O5)cc4)CC3)cc2)c1=O (stereo not drawn)	-95*
COc1ccc(C(=O)N2CCN(c3cccc(C(F)(F)F)c3)CC2)cc1OC	-79*
O=S(=O)(NCc1csc2ccc(Cl)cc12)c1ccccc1	-14
Cc1ccc(C2c3[nH]c4ccccc4c3CCN2C(=O)C2CC2)cc1 (stereo not drawn)	146
C[C@H](CO)N1C[C@H](C)[C@@H](CN(C)S(C)(=O)=O)Oc2ccc(NC(=O)Nc3ccc(F)cc3)cc2CC1=O	-8
COC(=O)c1c(NCCN2CCCc3ccccc32)c2cc(F)ccc2[nH]c1=O	18
Fc1ccc(CN2CCC3(CC2)CC(OCc2ccncc2)CO3)cc1 (stereo not drawn)	-5
Cc1cnn(Cc2nc(-c3ccc(NC(=O)c4c(F)cccc4F)cc3)oc2C)c1	-68
Cc1ccc(NC(=O)CN2C(=O)CCc3cc(S(=O)(=O)N4CCC(C)CC4)ccc32)cc1Cl	-103*
c1ccc(-c2csc3ncnc(NCc4ccccn4)c23)cc1	-74*
O=C(CN1CCCC1)N1CCc2ccccc21	-30
CC(C)CC(NS(=O)(=O)c1ccc2[nH]c(=O)ccc2c1)C(=O)NC1CCCCC1 (stereo not drawn)	23
CCOc1ccc(CC(=O)Nc2ccc(-c3nc(-c4ccccc4)co3)cc2)cc1OCC	-9
CCn1cc(-c2ccc(S(C)(=O)=O)cc2)c(C)n1	4
Cc1ccc(CSc2ncnc3sc(C)c(C)c23)cc1	-35
Cc1nc(CN2CCN3CC(C(=O)O)CN(C(C)C)CC3C2)cs1 (stereo not drawn)	-3
COc1cccc2c1C(=O)c1c(O)c3c(c(O)c1C2=O)C[C@@](O)(C(=O)CO)C[C@@H]3O[C@H]1C[C@H](N)[C@@H](O)[C@H](C)O1	-84*
COc1ccc(-c2nc(Nc3ccc(Cl)cc3)c3ccccc3n2)cc1	-42
Cc1cccc(CN2CCOCC3(CCN(c4ccccn4)C3)C2)n1 (stereo not drawn)	-43
